Reference: PMC5700166

The sequences below were run against T1, GST-Nv-NF-kB (Ser allele) (Nematostella vectensis, UniProt A7UNT2 2-411) (assay: protein-binding microarray (PBM); PBM: ~300 nM protein, 6 mM HEPES pH 7.8, 80 mM KCl, 0.5 mM EDTA, 0.5 mM EGTA, 6% glycerol, 35 ng/ul poly-dIdC, 1% milk, 1 h, room temperature; Ap Aiptasia and Nv Nematostella (sea anemones) / Co Capsaspora / Aq Amphimedon (sponge) / Dm Drosophila / Hu human; RHD is the Rel homology domain; high values mean tight binding). Details: dsDNA, one strand shown.
T1 sequence: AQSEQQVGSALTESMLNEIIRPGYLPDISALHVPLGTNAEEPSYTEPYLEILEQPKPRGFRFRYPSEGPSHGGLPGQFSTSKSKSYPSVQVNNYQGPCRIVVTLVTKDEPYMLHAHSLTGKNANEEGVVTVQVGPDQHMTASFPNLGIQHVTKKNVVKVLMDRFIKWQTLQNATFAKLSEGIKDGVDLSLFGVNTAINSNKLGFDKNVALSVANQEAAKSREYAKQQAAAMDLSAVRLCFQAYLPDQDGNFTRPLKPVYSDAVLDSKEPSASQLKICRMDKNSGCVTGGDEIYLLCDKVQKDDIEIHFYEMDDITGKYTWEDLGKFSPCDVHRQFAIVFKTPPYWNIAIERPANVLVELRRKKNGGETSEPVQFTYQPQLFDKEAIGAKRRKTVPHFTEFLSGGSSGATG

Q: For “CCGATTAACATCAACTATCCCCCTGATGTTAATCGGGTCTTGATTCGCTTGACGCTGCTG”, which binding signal is on record?
A: The binding signal was 5.03 z-score.

Q: How did the binding signal turn out when “CCGATTAACATCAGAAGTCCCCCTGATGTTAATCGGGTCTTGATTCGCTTGACGCTGCTG” was run?
A: Its binding signal is 6.47 z-score.

Q: Which binding signal does the source give for “CCGATTAACATCAGGGGACTTCATGATGTTAATCGGGTCTTGATTCGCTTGACGCTGCTG” here?
A: Its binding signal is 6.12 z-score.
